The source of these data is PubChem BioAssay (NCATS).

Assay [1] in a line: HEK-293 Cancer Cell Toxicity qHTS against the NCATS CANVASS Library (AID 1347355). Also: nearly all actives have a fitted effect of over 65% in size. Also: potency is read from the fitted curve at half-maximal effect. The essentials: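 First, 1000 cells go into each well and rest for 4 hours. Next, an 11-point dilution range is pinned in. Plates then incubate 72 hours before CellTiter-Glo addition and luminescence reading.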
Assay [2] can be described thus: HPAF-II 24hr Apoptosis Induction qHTS against the NCATS CANVASS Library (AID 1347356). The essentials:
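Cells seeded at 500 per well, then compounds pin-transferred in an 11-point concentration series. After 24 hours at 37 degrees C, Caspase-Glo 3/7 was added and luminescence measured following 15 min at room temperature.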

A short description of assay [3]: HPAF-II 12hr Apoptosis Induction qHTS against the NCATS CANVASS Library (AID 1347358). The essentials: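 Cells plated at 500 per well are dosed with compound and incubated 12 hours at 37 degrees C. Caspase-Glo 3/7 reagent is added and, after 15 min at room temperature, luminescence proportional to caspase activity is measured.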
On the technique in general: Quantitative high-throughput screening tests each substance at several concentrations.

The nature of assay [4]: HEK293 24hr Apoptosis Induction qHTS against the NCATS CANVASS Library (AID 1347359). The essentials: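 Caspase-3/7 activation measured as luminescence from the DEVD-based Caspase-Glo reagent, 15 min at room temperature, following 24-hour compound treatment of HEK293 cells.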
Assay [5] is described as follows: HPAF-II 18hr Apoptosis Induction qHTS against the NCATS CANVASS Library (AID 1347360). In outline: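 Caspase-Glo 3/7 luminescence (DEVD substrate) after 15 min RT; HPAF-II, 500 cells/well, 18 h compound exposure at 37 degrees C, qHTS series; doxorubicin control 0.1nM - 4uM.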
A short description of assay [6]: HEK293 12hr Apoptosis Induction qHTS against the NCATS CANVASS Library (AID 1347361). In outline: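 500 HEK293 cells/well; cpds pin-transferred, 11-pt conc series; 12 h, 37 degrees C/5% CO2; Caspase-Glo 3/7 added, 15 min RT dark; luminescence.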
Assay [7] has as its system NAD(P)H diaphorase (Clostridium kluyveri). Kind of assay: Diaphorse counterscreen qHTS: Assay Interference Panel against the NCATS CANVASS Library (AID 1347362). The essentials: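 Counterscreen for coupling-enzyme interference: resorufin fluorescence from resazurin/NADH turnover, read after 5 min at room temperature. Compounds were tested over an 11-point series after 15 min dark preincubation with diaphorase in PBS-Tween.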
For orientation: A counterscreen serves to expose hits that act by an unwanted route or on another target.

Assay [8] concerns the target Luciferin 4-monooxygenase (Photinus pyralis) (UniProt P08659). Kind of assay: Firefly luciferase counterscreen qHTS: Assay Interference Panel against the NCATS CANVASS Library (AID 1347363). Also: series mostly up to about 57 µM. The essentials:
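Luminescence inhibition readout: compounds (11-point qHTS) sat 15 min at room temperature with substrate mix (0.013 mM luciferin and ATP), then firefly luciferase was added and signal read 5 min later.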

Assay [9] can be described thus: qHTS for ATAD5 Agonist screened against the NCATS CANVASS Library (AID 1347367). In outline: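 Luminescence read-out: ATAD5-driven luciferase in stably transfected HEK 293T cells, which rises post-transcriptionally with DNA damage. Cells were exposed 16hr at 37C to test compound; a CellTiter-Fluor fluorescence read (1hr) measured viability first.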
Assay [10] in a line: J3T Cancer Cell Toxicity qHTS against the NCATS CANVASS Library (AID 1347371). Also: potency is read from the fitted curve at half-maximal effect. In outline: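 Luminescence from CellTiterGlo, reporting cellular ATP, serves as the viability measure after 72 hr compound treatment of J3T canine glioma cells seeded at 500 cells/well.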
Assay [11] addresses Nuclear receptor subfamily 1 group I member 3 (Homo sapiens) (UniProt Q14994). Briefly: qHTS for Constitutive Androstane Receptor (CAR) Agonist screened against the NCATS CANVASS Library (AID 1347373).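 Also: every well also contained 1.5 µM PK11195 alongside the test compound.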 The essentials:
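Cells were plated and allowed to attach for 4hr, then dosed with compound in an 11-point series alongside 1.5uM PK11195. After 24hr at 37C, viability was measured fluorometrically and CAR-driven CYP2B6 reporter luminescence was recorded.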

Assay [12] is described as follows: qHTS for Hypoxia signaling pathway (HIF-1) agonists against the NCATS CANVASS Library (AID 1347375). The essentials:
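Cells plated and rested 5 h, compounds pinned in DMSO across 11 concentrations, incubated 17 h at 37C, loaded with CCF4-AM for 2 h, fluorescence read at 460 and 530 nm, then CellTiter-Glo luminescence measured for viability and normalization.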

The nature of assay [13]: 10-beta competent E. coli microbial cell viability qHTS against the NCATS CANVASS Library (AID 1347376). Also: series mostly up to about 46 µM. The essentials: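 Bacterial suspension diluted to 0.2 OD was dosed with compounds, 11-point series, then held overnight at 37C. BacTiter-Glo reagent was added, and after 20 min at room temperature ATP-dependent luminescence was measured.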
A short description of assay [14]: qHTS for H2AX Agonists against the NCATS CANVASS Library (AID 1347378). Also: potency is read from the fitted curve at half-maximal effect. The essentials: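 TR-FRET readout (ex 320 nm, em 665/620 nm ratio) of phospho-H2AX (S139) in CHO-K1 lysates. Cells treated 3 hr at 37C with compound titration, 0.76% DMSO; lysis 30 min, antibody detection 24 hr at RT.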
The nature of assay [15]: Inflammasome Signaling qHTS Counterscreen: IL-1-beta AlphaLISA counterscreen against the NCATS CANVASS Library (AID 1347381).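 Also: cell-free check with purified IL-1β in medium and no THP-1 cells; series mostly up to about 57 µM.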 In outline:
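Purified IL-1-beta (4 pg/well) + compound, 11-pt conc. series; acceptor beads 6 ug/mL + biotin-Ab 0.6 nM final, 1 h RT; SA-donor 24 ug/ml final, 30 min dark RT; read ex 680/em 615.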

The nature of assay [16]: Cytotoxicity qHTS for assessment of Hepg2 cells membrane integrity screened against the NCATS CANVASS Library (AID 1347387). The essentials: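 Cells were seeded at 2000 per well and left overnight to attach. Compounds were pin-transferred to give 0.59 nM - 46 uM in an 11-point series and incubated 5 hr at 37C. CytoTox-ONE reagent was added and, after 10 min at room temperature, fluorescence (ex 560, em 590 nm) was read.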

The nature of assay [17]: qHTS for activators of dead-cell proteases activity screened against the NCATS CANVASS Library (AID 1347392).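 Also: luminescence from protease leaking out of membrane-damaged cells cleaving impermeant substrate; rising signal means more cytotoxicity.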 The essentials: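 Luminescent dead-cell protease readout (AAF-aminoluciferin, 15 min, room temperature) after 5 h compound treatment of HepG2 cells (2000/well, pre-attached 18 h). Eleven concentrations.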
Assay [18] can be described thus: Redox Reaction Profiling qHTS: Assay Interference Panel against the NCATS CANVASS Library (AID 1347401). Also: potency is read from the fitted curve at half-maximal effect. In outline: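 Redox-cycling liability assessed as DTT-driven conversion of resazurin (5 uM, with 200 uM DTT, HEPES pH 7.3) to fluorescent resorufin. Fluorescence at 525/598 nm measured initially and after 15 min dark incubation.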
Assay [19] in a line: qHTS for inhibitors of Rabies Virus screened against the NCATS CANVASS Library (AID 1347402; calls by dose curve; also: series mostly up to about 46 µM).

Inconclusive results are not listed. Calls of active or inactive are those of the source. Unless noted, calls follow the shape of the dose curve; as a rule, active = well fitted curve in the direction sought with a large enough effect; inconclusive = small, poorly fitted or top-dose-only effect, or another doubt; inactive = no such curve, though single readings can be large; an effect the other way counts as inactive or inconclusive.

Sequence of Luciferin 4-monooxygenase (Photinus pyralis) (P08659 whole entry, looked up): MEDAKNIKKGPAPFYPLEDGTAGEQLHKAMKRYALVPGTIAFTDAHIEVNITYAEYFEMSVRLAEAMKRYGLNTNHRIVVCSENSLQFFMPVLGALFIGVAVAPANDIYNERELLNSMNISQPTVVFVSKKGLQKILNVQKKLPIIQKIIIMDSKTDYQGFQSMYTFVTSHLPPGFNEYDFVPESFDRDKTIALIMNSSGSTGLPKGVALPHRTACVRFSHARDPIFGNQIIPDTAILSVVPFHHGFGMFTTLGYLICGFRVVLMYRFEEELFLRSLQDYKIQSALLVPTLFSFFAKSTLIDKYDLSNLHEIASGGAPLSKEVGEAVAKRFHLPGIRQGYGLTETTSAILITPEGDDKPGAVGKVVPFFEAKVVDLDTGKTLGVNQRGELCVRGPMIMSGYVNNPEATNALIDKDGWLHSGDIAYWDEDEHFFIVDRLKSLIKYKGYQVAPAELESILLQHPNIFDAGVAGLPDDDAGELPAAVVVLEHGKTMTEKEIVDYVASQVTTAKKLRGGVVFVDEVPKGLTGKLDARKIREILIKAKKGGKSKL
Sequence of Nuclear receptor subfamily 1 group I member 3 (Homo sapiens) (Q14994 whole entry, looked up): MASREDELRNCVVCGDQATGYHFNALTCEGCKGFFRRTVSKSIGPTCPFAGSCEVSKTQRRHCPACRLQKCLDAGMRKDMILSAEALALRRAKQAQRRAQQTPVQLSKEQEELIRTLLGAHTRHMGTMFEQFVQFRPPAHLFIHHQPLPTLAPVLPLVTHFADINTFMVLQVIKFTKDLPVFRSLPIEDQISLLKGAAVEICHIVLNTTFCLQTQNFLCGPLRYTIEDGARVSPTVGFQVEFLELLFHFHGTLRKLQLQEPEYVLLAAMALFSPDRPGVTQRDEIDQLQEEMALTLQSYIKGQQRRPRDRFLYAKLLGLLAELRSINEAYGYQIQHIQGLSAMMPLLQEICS

For the compound `C=C[C@]12C=CCN3CC[C@@]4(c5ccccc5NC(=O)[C@@H]4C1)[C@@H]32`, the Potency result in assay [1], in assay [7], in assay [8], in assay [9], in assay [10] and in assay [11] was “inactive” throughout. Further, the Potency entry in assay [14] and in [18] was “inactive” each time. Besides, the compound was called inactive in assay [2], in assay [3], in [4], in assay [5], in assay [6] and in [12]. For the same compound, the result in assay [13], in assay [15], in [16], in assay [17] and in assay [19] was inactive.

Take `CCCC[C@@H](C)/C=C1/CN2CCC[C@H]2[C@@](C)(O)[C@@H]1O`: the Potency entry in [1], in assay [7], in [8], in assay [9], in assay [10] and in assay [11] was “inactive” in each case. Also, the Potency result in assay [14] and in assay [18] was “inactive” in each case. For the same compound, the compound was classed as inactive in [2], in assay [3], in assay [4], in assay [5], in [6] and in [12]. For the same compound, the compound was classed as inactive in assay [13], in assay [15], in assay [16], in assay [17] and in assay [19].

Turning to `CO[C@H]1C[C@H](O[C@H]2[C@@H](O)C[C@H](O[C@H]3CC[C@]4(C=O)[C@H]5CC[C@]6(C)C(C7=CC(=O)OC7)CC[C@]6(O)[C@@H]5CC[C@]4(O)C3)O[C@@H]2C)O[C@H](C)[C@H]1O[C@H]1C[C@@H](OC)[C@@H](O[C@@H]2O[C@H](CO)[C@@H](O)[C@H](O)[C@H]2O)[C@@H](C)O1` (some centres undefined), the Potency is 0.118 µM (active) in [1] and 0.332 µM (active) in [10]. Also, the call in assay [2], in assay [3], in [4], in [5], in assay [6] and in assay [12] was inactive. In addition, the compound was classed as inactive in assay [13], in [15], in assay [16] and in assay [17]. Further, the Potency entry in assay [7], in assay [8], in assay [9], in assay [11], in [14] and in [18] was “inactive” throughout.

Turning to `CO[C@@]12c3c(C)cc(O)c4c(=O)occ(c34)C(=O)[C@@H]1[C@]13COC(=O)c4c(O)cc(C)c(c41)C(=O)[C@H]2[C@@H]3OC(C)=O`, the Potency result in [1], in [8], in assay [9], in [10], in assay [11] and in [14] was “inactive” throughout. In assay [18], the Potency result was “inactive”. The compound was classed as inactive in [2], in assay [3], in assay [4], in assay [5], in [6] and in assay [12]. For the same compound, the compound was called inactive in [13], in [15], in [16], in assay [17] and in [19].

For `C=CC(C)(C)[C@@]12C[C@H]3C(=O)N/C(=C/c4cnc[nH]4)C(=O)N3[C@@H]1Nc1ccccc12`, the result in assay [2], in [3], in [4], in assay [5], in [6] and in assay [12] was inactive. For the same compound, the compound was classed as inactive in assay [13], in [15], in assay [16], in [17] and in assay [19]. For the same compound, the Potency result in [7], in assay [8], in [9], in assay [10], in [11] and in [14] was “inactive” throughout. The Potency result in assay [18] was “inactive”.

As for `C[C@]12CC(O)C3[C@@H](CCC4C[C@@H](O)CC[C@@]43CO)[C@@]1(O)CC[C@@H]2C1=CC(=O)OC1` (some centres undefined), the Potency in assay [1] was 13.2 µM (active); in [10], 14.8 µM (active). Further, the outcome in [2], in assay [3], in assay [4], in assay [5], in [6] and in [12] was inactive. The result in [13], in [15], in [16] and in [17] was inactive. Also, the Potency entry in assay [7], in assay [8], in [9], in assay [11], in assay [14] and in assay [18] was “inactive” in each case.

Take `C/C=C1/CN2C3CC1C1=CCC(=O)N4c5ccccc5[C@@]3(C[C@@H]2C2=C[C@H]3C5CC6N(CC[C@@]67c6ccccc6N(C2=O)[C@@H]37)C/C5=C/C)[C@H]14` (some centres undefined): the values for the Potency in assay [1] and in assay [10] were 7.43 µM (active) and 23.5 µM (active), respectively. The result in assay [2], in [3], in assay [5], in assay [12], in [13] and in [15] was inactive. In addition, the call in assay [16] and in assay [17] was inactive. In addition, the Potency entry in assay [7], in assay [8], in assay [9], in assay [11] and in [18] was “inactive” each time.

Regarding `COC1C(O)C(C)OC(OC2C(Oc3cccc4c(O)c5c(=O)oc6ccc(C)c7c(=O)oc(c34)c5c67)OC(C)C(O)C2O)C1O` (centres undefined), the Potency in assay [1] is 14.8 µM (active); in [10], 23.5 µM (active); in [14], 27.3 µM (active); in assay [18], 2.15 µM (active). In addition, the compound was called inactive in [2], in [3], in assay [4], in [5], in assay [6] and in [13]. Further, the outcome in [15], in assay [16], in assay [17] and in assay [19] was inactive. The Potency entry in [8], in [9] and in assay [11] was “inactive” each time.

In the case of `C1=C2CCCN[C@H]2C2CC1[C@H]1CCCCN1C2` (some centres undefined), the Potency result in assay [1], in assay [7], in assay [8], in [9], in [10] and in assay [11] was “inactive” each time. Moreover, the Potency result in [14] and in assay [18] was “inactive” each time. Also, the compound was classed as inactive in assay [2], in [3], in assay [4], in assay [5], in assay [6] and in assay [12]. The result in assay [13], in assay [15], in assay [16], in [17] and in [19] was inactive.

Regarding `CC[C@H]1CN2CCc3c([nH]c4cccc(OC)c34)[C@@H]2C[C@@H]1/C(=C\OC)C(=O)OC`, the Potency in assay [1] is 23.5 µM (active). In addition, the outcome in assay [2], in assay [3], in assay [4], in [5], in assay [6] and in [12] was inactive. Besides, the result in assay [13], in assay [15], in assay [16] and in assay [17] was inactive. Also, the Potency entry in assay [7], in assay [8], in assay [9], in assay [10], in assay [11] and in assay [14] was “inactive” throughout. Also, the Potency entry in assay [18] was “inactive”.
